# The campaign covered roughly 310,000 compounds. About 14,000 (4.5%) showed an effect of 50% or more. The effect is printed as a negative number. The sample holds strong results, similar compounds and a random draw of the others, so the mix is not that of the screen.
# Biological target: human ether-à-go-go-related gene (hERG) potassium channel (human, UniProt Q12809)
# Test: primary screen, population patch clamp on CHO cells stably expressing hERG; higher = less effect of the substance
# Method: Briefly, Chinese hamster ovary (CHO) cells stably expressing the hERG channel were dislodged from tissue culture flasks and dispensed into PPC plates. […] During the recording, background leak currents were estimated by a 100 ms step to -80 mV from an initial holding potential of -70 mV and subtracted from the subsequent current measurement. The campaign was conducted in two phases using slight differences in recording protocol. In the first phase, the initial voltage pulse used a 100 ms step to -30 mV from a holding potential of -70 mV, a 2 s conditioning step to +25 mV, and a 2 s test step to -30 mV. During the second phase of the screen, the potential during the conditioning step was raised to +45 mV. In both phases of the campaign, a secondary voltage pulse was applied using the same parameters as the second phase initial pulse. The initial and secondary pulses were applied in the absence of compound, and upon application of 1 μM and 10 μM test concentrations. […]
# 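Further: peak tail current of the secondary pulse compared with the same well before compound.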
# Sequence of human ether-à-go-go-related gene (hERG) potassium channel (Q12809 whole entry, looked up): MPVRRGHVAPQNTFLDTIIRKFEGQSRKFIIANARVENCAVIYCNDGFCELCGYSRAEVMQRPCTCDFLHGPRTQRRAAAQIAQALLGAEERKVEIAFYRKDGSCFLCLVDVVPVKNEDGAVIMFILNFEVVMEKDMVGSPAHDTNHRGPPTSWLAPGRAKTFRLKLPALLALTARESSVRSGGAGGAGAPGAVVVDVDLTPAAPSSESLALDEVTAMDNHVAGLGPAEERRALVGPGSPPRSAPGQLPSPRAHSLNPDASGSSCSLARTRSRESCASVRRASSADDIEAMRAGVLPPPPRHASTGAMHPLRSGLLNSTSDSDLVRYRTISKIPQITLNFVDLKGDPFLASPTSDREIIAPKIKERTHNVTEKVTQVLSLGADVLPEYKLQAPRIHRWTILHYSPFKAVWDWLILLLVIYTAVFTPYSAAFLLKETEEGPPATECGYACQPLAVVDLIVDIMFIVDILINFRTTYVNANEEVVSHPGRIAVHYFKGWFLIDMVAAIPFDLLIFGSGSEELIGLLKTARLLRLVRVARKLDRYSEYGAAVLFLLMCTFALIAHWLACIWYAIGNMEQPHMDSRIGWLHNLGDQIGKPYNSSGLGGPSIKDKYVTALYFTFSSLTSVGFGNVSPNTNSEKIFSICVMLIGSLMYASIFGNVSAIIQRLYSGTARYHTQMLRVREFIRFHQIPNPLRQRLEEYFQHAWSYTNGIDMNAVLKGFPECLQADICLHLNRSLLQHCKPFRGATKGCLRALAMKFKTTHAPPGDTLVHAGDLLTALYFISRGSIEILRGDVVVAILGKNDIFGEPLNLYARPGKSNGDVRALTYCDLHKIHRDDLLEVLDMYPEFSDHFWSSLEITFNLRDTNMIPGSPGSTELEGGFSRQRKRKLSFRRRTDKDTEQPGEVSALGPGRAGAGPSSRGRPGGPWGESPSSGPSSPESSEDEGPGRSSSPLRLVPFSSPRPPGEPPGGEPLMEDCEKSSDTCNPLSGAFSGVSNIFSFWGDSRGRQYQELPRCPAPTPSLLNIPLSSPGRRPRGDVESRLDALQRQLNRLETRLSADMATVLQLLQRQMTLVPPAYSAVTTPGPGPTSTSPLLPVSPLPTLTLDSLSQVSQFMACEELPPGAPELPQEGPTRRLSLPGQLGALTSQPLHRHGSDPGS
row,SMILES,"hERG current change (%, negative = inhibition) at 10uM"
1,O=C(C1=C[C@H](c2ccc(Br)cc2)C[C@H](OCc2ccc(CO)cc2)O1)N1CCN(Cc2ccc3c(c2)OCO3)CC1,-19.8%
2,COc1cc(C)c(Cl)cc1S(=O)(=O)NCCN1CCOCC1,15.9%
3,CS(=O)(=O)c1ccc(N2CCN(S(=O)(=O)c3cccs3)CC2)c([N+](=O)[O-])c1,-67.1%
4,CCOC(=O)c1cnc2c(cnn2C)c1NCCC#N,-7.43%
5,CCN(Cc1nc(-c2ccc(OC)c(OC)c2)no1)C(=O)c1ccc2c(c1)OCO2,5.32%
6,CC(Sc1ccc(S(=O)(=O)N2CCOCC2)cn1)C(=O)Nc1ccc(Cl)cc1Cl (stereo not shown),-56.1%
7,O=C(COC(=O)Cn1nc(-c2ccccc2)oc1=O)Nc1ccc(F)cc1,4.6%
8,CN(C)CCN1C(=O)C2C3C=CC(C3)C2C1=O (stereo not shown),20.6%
9,COc1ccc(C(=O)NC2CC2)cc1OC1CCN(Cc2ccc(Cl)cc2)CC1,-78.8%
10,CCO[C@H]1OC(C(=O)NCc2ccccc2)=C[C@@H](C2CCCCC2)[C@@H]1CCCO,-19.8%
11,COC(=O)[C@H]1Cc2c([nH]c3ccccc23)[C@H](c2ccccc2)N1,5.76%
12,CCOC(=O)c1cc(C)n(-c2ccc(OC)c(OC)c2)c1C,-16.5%
13,COc1ccc(/C=N\NC(=O)c2ccccc2[N+](=O)[O-])cc1COc1c(F)c(F)c(F)c(F)c1F,8.06%
14,CCN(CC)CCNC(=O)Cn1cnc2sc(C)c(S(=O)(=O)N3CC(C)CC(C)C3)c2c1=O (stereo not shown),24.8%
15,COc1ccc2c(c1)c(C(=O)CN1CCN(Cc3ccccc3)CC1)c(C)n2C,-29.8%
16,O=[N+]([O-])c1ccc(N2CCN(c3ccccc3F)CC2)c(S(=O)(=O)N2CCOCC2)c1,-5.12%
17,O=C(CCC(=O)N1CCOc2ccccc21)N1CCN(c2ccccc2)CC1,-70%
18,CCCN1CCC(NC(=O)Nc2cc(Cl)ccc2OC)CC1,-19.1%
19,CCOC(=O)N1CCN(c2cc(C)nc3nc(C)nn23)CC1,-32.9%
20,O=c1c2ccc([N+](=O)[O-])cc2ncn1CCOc1ccccc1,-8.16%
21,O=C(NCC1CCCO1)c1ccc(COc2ccc(Br)cc2)cc1 (stereo not shown),-13.7%
22,O=C(O)COc1ccccc1/C=N/NC(=O)CSc1nc2ccccc2s1,9.71%

row,SMILES,"hERG current change (%, negative = inhibition) at 10uM"
1,O=C(CN(Cc1ccccc1)C(=O)CCC(=O)Nc1ccccn1)NCCc1ccccc1,-52.4%
2,OCCCc1cn(CC2CCCCC2)nn1,2.61%
3,COc1ccc(C(CCNCc2ccccc2)c2ccc(F)cc2)cc1 (stereo not shown),-66.7%
4,CC1(C)CC(=O)C2=C(C1)N(c1ccccc1C#N)C(N)=C(C#N)C2c1cccs1 (stereo not shown),-13%
5,Cc1cc(C)nc(/N=C(\N)Nc2ccc(S(N)(=O)=O)cc2)n1,14.9%
6,Cc1cccc(NC(=S)NCCc2ccc(S(N)(=O)=O)cc2)c1C,11.4%
7,Cc1ccsc1C1C(C#N)=C(N)Oc2n[nH]c(C)c21 (stereo not shown),18.7%
8,CCC1CCc2sc(C(=O)N(C)CC(=O)Nc3ccc(OC)cc3)cc2C1 (stereo not shown),-18.2%
9,COC(=O)c1cc(C(=O)N2CCN(c3cccc(Cl)c3)CC2)cc([N+](=O)[O-])c1,-59%
10,O=C(c1ccccc1)N1CCN(c2ncnc3c2cnn3-c2ccccc2)CC1,-18%
11,COCCNC(=O)c1noc2c1CCc1cc(OC)ccc1-2,-6.83%
12,O=C(NCCN1CCOCC1)c1ccc(Cl)c([N+](=O)[O-])c1,16.5%
13,CCCCN(C)C(=O)C1CCN(c2ccc(S(=O)(=O)N3CCOCC3)cc2[N+](=O)[O-])CC1,-53.9%
14,O=C(COc1cccc(Cl)c1)Nc1ccc2c(c1)CCC2,-3.73%
15,CCN1CCC(O)(c2ccccc2)C(C(=O)c2ccccc2)C1 (stereo not shown),-7.58%
16,COc1ccccc1NC(=O)CN1CCC(c2nc3ccc(C)cc3[nH]2)CC1,-57.7%
17,COc1ccc(C(=O)NC2CC2)cc1OC1CCN(Cc2ccc(SC)cc2)CC1,-88.7%
18,COc1ccc(N2CCN(C(CNC(=O)c3ccc4c(c3)OCO4)c3cccnc3)CC2)cc1 (stereo not shown),-16.2%
19,COc1cccc(/C=N/NC(=O)CN2CC(c3ccccc3)CC2=O)c1O (stereo not shown),-9.13%
20,O=S(=O)(c1ccc(Cl)cc1)c1nc(-c2ccccc2F)oc1NCCCN1CCOCC1,-10.4%
21,O=C1N=C(N2CCOCC2)S/C1=C\c1ccccc1OS(=O)(=O)c1ccccc1,0.61%
22,CCOC(=O)c1nc(C)n(-c2cc(Cl)ccc2Cl)n1,1.64%

row,SMILES,"hERG current change (%, negative = inhibition) at 10uM"
1,NS(=O)(=O)c1ccc(CCNC(=O)CSc2nc3ccccc3c(=O)n2CCN2CCOCC2)cc1,41.4%
2,COc1ccc(C(=O)NC2CCCN(Cc3ccc(Cl)cc3)C2)c(OC)c1 (stereo not shown),-79.5%
3,CC(C)CNC(=O)COC(=O)/C=C/c1ccccc1[N+](=O)[O-],5.61%
4,Cc1nc2ccccc2c2c1CC(C(C)(Cl)Br)O2 (stereo not shown),-61.6%
5,O=C(NCC1CCCO1)C(=O)N/N=C/c1c(F)cccc1Cl (stereo not shown),8.04%
6,Cc1cc(C)nc(NS(=O)(=O)c2ccc(NC(=O)CCN3C(=O)c4ccccc4C3=O)cc2)n1,3.74%
7,O=C(NCc1ccccc1)c1cccc(OCC(=O)N2CCN(C(=O)c3ccco3)CC2)c1,-41.1%
8,O=C(C1CC(=O)N(c2ccc(Cl)cc2)C1)N1CCC(c2nc3ccccc3[nH]2)CC1 (stereo not shown),-71.6%
9,Cc1ccc(/C=C2/Sc3ccc(C(=O)N4CCC5(CC4)OCCO5)cc3NC2=O)cc1,16.1%
10,CCOC(=O)C1=C(C)NC(SC)=C(C#N)C1CC(C)C (stereo not shown),-12.3%
11,Cc1cc(C)cc(N(CC(=O)Nc2ccc(C(F)(F)F)cc2)S(=O)(=O)c2c(C)[nH]c(=O)[nH]c2=O)c1,-88%
12,COc1cccc(Cn2c(=O)oc3ccccc32)c1,4.3%
13,O=C(CSc1ccc2nnc(-c3ccccn3)n2n1)Nc1ccccc1F,-14.7%
14,Cn1c(NC(=O)c2ccccc2)c(-c2cccs2)c(=O)c2ccccc21,7.07%
15,COCC1CCCN(Cc2cn(Cc3ccccc3)nc2-c2cc3ccccc3o2)C1 (stereo not shown),-72.8%
16,C=CCNC(=O)c1onc(CSc2ccc(F)cc2)c1C(=O)NCCOC,-43%
17,COc1ccccc1Nc1nc(N)nc(CN2CCN(Cc3ccc4c(c3)OCO4)CC2)n1,-78.1%
18,Cc1ccc(OCCOC(=O)c2nc3nccc(C)n3n2)cc1,-18.4%
19,Cc1cc(C)cc(N(CC(=O)Nc2cc(C)ccc2C)S(=O)(=O)c2c(C)[nH]c(=O)[nH]c2=O)c1,5.03%
20,O=C(O)c1ccc(N2C(=O)CC(N3CCN(c4ccc(Cl)cc4)CC3)C2=O)cc1 (stereo not shown),6.79%
21,COc1ccc(CNC(=O)C2CCN(S(=O)(=O)c3cccc4nonc34)CC2)cc1,-0.634%
22,CCOC(=O)c1ccc2c(c1)n(CC)c(/C=C/N(C)c1ccccc1)[n+]2CC.[I-],-74.3%

row,SMILES,"hERG current change (%, negative = inhibition) at 10uM"
1,O=C(NCCCN1CCOCC1)c1cc(-c2ccc(F)cc2)nc2ccccc12,-27.5%
2,COC(=O)C1=C(c2ccccc2)C[C@@H]2CC[C@H]1N2C(=O)N1CCCCC1,-4.4%
3,O=C(Nc1ccc(C(=O)N2CCCC2)cc1)c1ccc(F)cc1Cl,0.232%
4,c1ccc(-c2nc3ccccn3c2NCc2ccc3c(c2)OCO3)cc1,-36.1%
5,O=C1SCCC1NC(=O)C(c1ccccc1)c1ccccc1 (stereo not shown),3.15%
6,COc1ccc2c(c1OC)C(=O)N(C(C)C(=O)O)C2=O (stereo not shown),10.1%
7,COc1ccc(CN2CCN(CCSc3ccc(C)cc3)CC2)c(OC)c1OC.O=C(O)C(=O)O,-58.5%
8,COC(=O)C1=C(C(=O)OC)[C@@H]2N(C)c3ccccc3[C@@]23C[C@@H](C(=O)OC)N(C(=O)c2ccco2)C3=N1,-13.9%
9,COc1ccc(CCNC(=O)C(CC(C)C)NC(N)=O)cc1 (stereo not shown),9.22%
10,Cc1csc2nc(COC(=O)c3ccc(Cl)c([N+](=O)[O-])c3)cc(=O)n12,-63.1%
11,CC(C)CN1CCN(Cc2cccn2-c2ccccn2)CC1CCO (stereo not shown),-55.9%
12,Cc1ccc(-c2nc(CN(C)C)cc(CN(C)C)c2O)cc1.Cl,-14.6%
13,CC(=O)Nc1ccc(/C=C(\C#N)C(=O)NC2CCCCC2)cc1,11.2%
14,CCN(CC)C(=O)C1CCCN(Cc2cccc(Oc3ccccc3)c2)C1 (stereo not shown),-19.6%
15,OC1(c2ccc(Cl)cc2)CCN(Cc2c[nH]c3ccccc23)CC1,-63.7%
16,O=C1CC2(CCCC2)Oc2ccc(Cl)cc21,8.19%
17,Cc1cc2cc(CN(Cc3cccs3)C(=S)NCc3ccco3)c(=O)[nH]c2cc1C,-13.9%
18,Nc1nc2ccccc2n1/N=C/c1cccnc1,2.44%
19,CN(C)CCN(C(=O)c1ccc(S(=O)(=O)N(C)c2ccccc2)cc1)c1nc2cc3c(cc2s1)OCCO3.Cl,-1.95%
20,O=C(c1ccco1)N1CCN(Cc2nnc(-c3cccc(Cl)c3)o2)CC1,-45.9%
21,Cc1ccc(-c2nnc(SCC(=O)Nc3ccccc3F)o2)cc1,6.53%
22,Cn1c(=O)c2c(nc(OCc3ccccc3)n2C)n(C)c1=O,4.72%
